Laboratory results: PubChem BioAssay AID1159580 (chemical genetic matrix, 2015)
Out of some 5,500 compounds screened, about 2,000 (36%) were called active. Another 18% or so got no clear call; they are omitted. Rule as the data show it: active = normalized growth mostly below about 0.91 (no sharp cut-off); inconclusive = no clear call, values can overlap the other calls; inactive = mostly above about 0.92. The list shows a part of the results.

Experiment: chemical genetic growth profiling, strain panel (AID 1159580);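 also: tested at 20 µM; growth read once vehicle control cultures reached saturation at 30 °C; 1 = growth at the plate median or of vehicle wells; lower values mean less growth of the strain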
Conditions: growth OD

Measured: normalized growth

Cc1cc(=O)oc2cc(O)c(O)cc12
inactive: S. cerevisiae deletion strains, locus YJR043C, strain POL32, hits give low values 0.964 | S. cerevisiae deletion strains, locus YJR066W, strain TOR1, hits give low values 0.913 | S. cerevisiae deletion strains, locus YKL009W, strain mrt4, hits give low values 0.922 | S. cerevisiae deletion strains, locus YKL068W, hits give low values 1.01 | S. cerevisiae deletion strains, locus YKL085W, strain MDH1 (second series), hits give low values 1.02 | S. cerevisiae deletion strains, locus YKL085W, strain MDH1, hits give low values 1.02 | S. cerevisiae deletion strains, locus YKL160W, strain elf1, hits give low values 1 | S. cerevisiae deletion strains, locus YKL190W, strain CNB1, hits give low values 1.01 | S. cerevisiae deletion strains, locus YKR001C, strain vps1, hits give low values 0.934 | S. cerevisiae deletion strains, locus YKR026C, strain gcn3, hits give low values 0.994 | S. cerevisiae deletion strains, locus YKR091W, strain srl3, hits give low values 0.981 | S. cerevisiae deletion strains, locus YLL001W, strain dnm1, hits give low values 0.995 | S. cerevisiae deletion strains, locus YLL026W, hits give low values 0.989 | S. cerevisiae deletion strains, locus YLL041C, strain sdh2, hits give low values 0.986 | S. cerevisiae deletion strains, locus YLR027C, strain aat2, hits give low values 0.976 | S. cerevisiae deletion strains, locus YLR039C, strain RIC1, hits give low values 0.945 | S. cerevisiae deletion strains, locus YLR058C, strain SHM2, hits give low values 0.99 | S. cerevisiae deletion strains, locus YLR102C, strain apc9, hits give low values 1.01 | S. cerevisiae deletion strains, locus YLR113W, strain HOG1, hits give low values 0.954 | S. cerevisiae deletion strains, locus YLR221C, strain rsa3, hits give low values 0.986 | S. cerevisiae deletion strains, locus YLR258W, strain gsy2, hits give low values 1 | S. cerevisiae deletion strains, locus YLR262C, strain YPT6 (second series), hits give low values 0.962 | S. cerevisiae deletion strains, locus YLR262C, strain YPT6, hits give low values 1.01 | S. cerevisiae deletion strains, locus YLR268W, strain sec22, hits give low values 0.983 | S. cerevisiae deletion strains, locus YLR320W, strain mms22, hits give low values 0.987 | S. cerevisiae deletion strains, locus YLR330W, strain CHS5, hits give low values 1 | S. cerevisiae deletion strains, locus YLR342W, strain FKS1 (second series), hits give low values 0.992 | S. cerevisiae deletion strains, locus YLR342W, strain FKS1, hits give low values 1.01 | S. cerevisiae deletion strains, locus YLR357W, strain rsc2, hits give low values 1.01 | S. cerevisiae deletion strains, locus YLR370C, strain arc18, hits give low values 0.982 | S. cerevisiae deletion strains, locus YLR371W, strain rom2, hits give low values 1 | S. cerevisiae deletion strains, locus YLR384C, strain iki3, hits give low values 0.993 | S. cerevisiae deletion strains, locus YLR418C, strain cdc73, hits give low values 0.939 | S. cerevisiae deletion strains, locus YML016C, strain PPZ1, hits give low values 0.994 | S. cerevisiae deletion strains, locus YML032C, strain rad52, hits give low values 0.965 | S. cerevisiae deletion strains, locus YML120C, strain ndi1, hits give low values 1 | S. cerevisiae deletion strains, locus YML124C, strain tub3, hits give low values 1.01 | S. cerevisiae deletion strains, locus YMR058W, strain fet3, hits give low values 0.989 | S. cerevisiae deletion strains, locus YMR078C, strain ctf18, hits give low values 1 | S. cerevisiae deletion strains, locus YMR125W, strain sto1, hits give low values 1.04 | S. cerevisiae deletion strains, locus YMR129W, hits give low values 1 | S. cerevisiae deletion strains, locus YMR205C, strain PFK2, hits give low values 1.02 | S. cerevisiae deletion strains, locus YMR223W, strain ubp8, hits give low values 0.951 | S. cerevisiae deletion strains, locus YMR231W, strain pep5, hits give low values 0.998 | S. cerevisiae deletion strains, locus YMR307W, strain GAS1, hits give low values 1.01 | S. cerevisiae deletion strains, locus YNL067W, strain RPL9B, hits give low values 0.994 | S. cerevisiae deletion strains, locus YNL071W, strain lat1, hits give low values 0.988 | S. cerevisiae deletion strains, locus YNL128W, strain TEP1, hits give low values 1.01 | S. cerevisiae deletion strains, locus YNL183C, strain NPR1, hits give low values 0.902 | S. cerevisiae deletion strains, locus YNL209W, strain ssb2, hits give low values 1 | S. cerevisiae deletion strains, locus YNL233W, strain BNI4, hits give low values 0.961 | S. cerevisiae deletion strains, locus YNL248C, strain rpa49, hits give low values 0.941 | S. cerevisiae deletion strains, locus YNL250W, strain rad50, hits give low values 1.02 | S. cerevisiae deletion strains, locus YNL271C, strain bni1, hits give low values 0.993 | S. cerevisiae deletion strains, locus YNL298W, strain CLA4, hits give low values 0.961 | S. cerevisiae deletion strains, locus YNL307C, strain MCK1, hits give low values 0.989 | S. cerevisiae deletion strains, locus YNL322C, strain KRE1 (second series), hits give low values 0.995 | S. cerevisiae deletion strains, locus YNR049C, strain mso1, hits give low values 0.989 | S. cerevisiae deletion strains, locus YNR052C, strain pop2, hits give low values 0.974 | S. cerevisiae deletion strains, locus YOL006C, strain TOP1, hits give low values 0.805 | S. cerevisiae deletion strains, locus YOL012C, strain htz1 1.25 | S. cerevisiae deletion strains, locus YOL147C, strain pex11, hits give low values 0.993 | S. cerevisiae deletion strains, locus YOR001W, strain rrp6, hits give low values 0.967 | S. cerevisiae deletion strains, locus YOR061W, strain CKA2, hits give low values 1 | S. cerevisiae deletion strains, locus YOR069W, strain VPS5, hits give low values 1.01 | S. cerevisiae deletion strains, locus YOR070C, strain gyp1, hits give low values 0.99 | S. cerevisiae deletion strains, locus YOR080W, strain dia2, hits give low values 0.975 | S. cerevisiae deletion strains, locus YOR083W, strain WHI5, hits give low values 0.978 | S. cerevisiae deletion strains, locus YOR106W, strain vam3, hits give low values 0.993 | S. cerevisiae deletion strains, locus YOR136W, strain idh2, hits give low values 1 | S. cerevisiae deletion strains, locus YOR144C, strain elg1, hits give low values 1 | S. cerevisiae deletion strains, locus YOR184W, strain ser1, hits give low values 0.88 | S. cerevisiae deletion strains, locus YOR231W, strain MKK1, hits give low values 0.904 | S. cerevisiae deletion strains, locus YOR265W, strain rbl2, hits give low values 0.989 | S. cerevisiae deletion strains, locus YOR270C, strain vph1, hits give low values 0.893 | S. cerevisiae deletion strains, locus YOR290C, strain snf2, hits give low values 0.937 | S. cerevisiae deletion strains, locus YOR316C, strain cot1, hits give low values 1 | S. cerevisiae deletion strains, locus YPL051W, strain arl3, hits give low values 0.987 | S. cerevisiae deletion strains, locus YPL078C, strain atp4, hits give low values 0.992 | S. cerevisiae deletion strains, locus YPL106C, strain sse1, hits give low values 0.978 | S. cerevisiae deletion strains, locus YPL240C, strain hsp82, hits give low values 0.994 | S. cerevisiae deletion strains, locus YPL256C, strain CLN2, hits give low values 0.936 | S. cerevisiae deletion strains, locus YPR119W, strain clb2, hits give low values 1.01 | S. cerevisiae deletion strains, locus YPR141C, strain kar3, hits give low values 1.02 | S. cerevisiae deletion strains, locus YPR163C, strain tif3, hits give low values 1.02 | S. cerevisiae deletion strains, locus YPR167C, strain met16, hits give low values 0.981 | S. cerevisiae deletion strains, strain wtn01, hits give low values 0.988 | S. cerevisiae strains, strain wild type, hits give low values 1.01
